ELG1 DNA repair – blocks ELG1-dependent DNA repair in HEK293T cells | HEK293T ELG1-luciferase reporter, luminescence, 16 h; DNA damage induced by 5-fluorouridine | Potency, µM (titrated, usually from 46.1 µM), for the others: top-dose activity change, negative = inhibition, hits mostly inhibitors | actives 2.3% (n = 330,000) | AID 504467; note: potency is the fitted concentration of half-maximal effect; nearly all actives have a fitted effect of over 55% in size
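5-Fluorouridine DNA damage + compound/DMSO, 2,000 cells/well, 16 h, 37 °C/5% CO2. ONE-Glo, 30 min RT, luminescence. Readout = decrease in reporter signal.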
TDP1 inh – blocks human tyrosyl-DNA phosphodiesterase 1. Q9NUW8. recombinant TDP1, AlphaScreen DNA substrate cleavage. Potency, µM (titrated, usually from 130 µM), for the others: at the top dose activity change, negative = inhibition, most hits filed as inhibitors. actives 0.28% (n = 350,000). AID 485290; note: potency is the fitted concentration of half-maximal effect; nearly all actives have a fitted effect of over 40% in size
Target sequence (Q9NUW8 whole entry, looked up): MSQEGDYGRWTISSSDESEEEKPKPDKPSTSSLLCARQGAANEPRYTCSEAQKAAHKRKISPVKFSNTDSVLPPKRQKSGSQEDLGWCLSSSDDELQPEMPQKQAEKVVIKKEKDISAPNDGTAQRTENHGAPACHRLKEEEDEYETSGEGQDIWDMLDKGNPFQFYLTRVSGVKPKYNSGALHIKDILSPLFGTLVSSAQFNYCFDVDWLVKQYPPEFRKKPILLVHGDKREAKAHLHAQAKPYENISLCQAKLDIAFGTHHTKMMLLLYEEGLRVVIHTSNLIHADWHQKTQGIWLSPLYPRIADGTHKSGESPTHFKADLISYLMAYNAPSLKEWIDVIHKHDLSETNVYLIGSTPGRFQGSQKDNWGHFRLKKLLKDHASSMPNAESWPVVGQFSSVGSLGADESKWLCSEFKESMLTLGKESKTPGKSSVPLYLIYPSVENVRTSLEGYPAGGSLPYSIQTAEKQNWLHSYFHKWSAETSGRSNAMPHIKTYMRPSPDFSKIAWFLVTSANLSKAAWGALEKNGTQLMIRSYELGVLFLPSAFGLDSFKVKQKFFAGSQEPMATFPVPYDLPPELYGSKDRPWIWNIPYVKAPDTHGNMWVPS
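Compounds were preincubated with Tdp1 (1 nM final) for 15 min at room temperature before substrate (15 nM final) started a 5 min reaction; beads (10 ug/ml final) were then added for 10 min before AlphaScreen detection.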
IL1B secr inh – inflammasome signaling inhibition, IL-1 beta readout; THP-1 LPS/ATP IL-1B secretion, AlphaLISA, 16 h; stronger effect = lower value; activity change, % at 57.5 µM; actives 4.7% (n = 360,000); AID 743279; in the data active = activity change below about -50%; inconclusive = mostly about -30% to -49%
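Secreted IL-1B measured by AlphaLISA bead assay after 16 h compound exposure of THP-1 cells; compounds (final up to 57.5 uM) added 1 h before LPS (250 ng/mL) and ATP (1.25 mM) stimulation; lower signal means less secretion.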
DT40 TDP1 CPT – growth inhibition of DT40 Tdp1-/-;hTDP1 cells with camptothecin (screen for TDP1 inhibitors); actives 12% (n = 420,000); chicken DT40 Tdp1-/-;hTDP1 cells + 20 nM CPT, ATP luminescence, 48 h; Potency, µM (highest dose often 46.2 µM), for inactives: at the top dose activity change, negative = growth inhibition, usual class: inhibitors; note: potency is the fitted concentration of half-maximal effect; nearly all actives have a fitted effect of over 55% in size
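Cell growth measured by CellTiter-Glo luminescence after a minimum 48 h, 37 C compound exposure with 20 nM CPT in Tdp1-knockout DT40 cells stably expressing hTDP1, seeded 400/well; qHTS titration format.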
Giardia kill – Giardia lamblia killing; actives 0.15% (n = 340,000); Giardia lamblia trophozoite viability; activity change, % at 7.66 µM, hits read low; in the data active = activity change below about -80%; inconclusive = between about -30% and that limit;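 note: parasites exposed to compound for two days anaerobically before the ATP read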
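Luminescence from cellular ATP indicates surviving trophozoites (100 cells/well) following 48 hrs anaerobic compound treatment at 37 deg C; signal develops 15-30 min at room temperature.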
TDP1 cell noCPT – qHTS for Inhibitors of human tyrosyl-DNA phosphodiesterase 1 (TDP1): qHTS in cells in absence of CPT | DT40 Tdp1-/- hTDP1 cells, no CPT, ATP luminescence, 48 h | Potency, µM (top dose mostly 46.2 µM), inactives show at the highest dose activity change, negative = growth inhibition, usual class: inhibitors | actives 15% (n = 420,000) | AID 686978, 2013; note: potency is the fitted concentration of half-maximal effect; nearly all actives have a fitted effect of over 55% in size
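Seeded 400 DT40-hTDP1 cells/well (vehicle DMSO, no 20 nM CPT); pinned compounds; ≥48 hr at 37 °C; CellTiter-Glo luminescence as viability measure.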
Starred values were filed as active, the others as inactive; i = inactive; u = inconclusive; x = not tested or not shown; ! = repeats disagree; [ ] = remark or other dose. A selection: hits, their analogues and other compounds. The true share with any hit is near 19%. Unless noted, calls come from the whole dose curve; as a rule, active = well fitted curve in the direction sought with a large enough effect; inconclusive = small, poorly fitted or top-dose-only effect, or another doubt; inactive = no such curve, though single readings can be large; an effect the other way counts as inactive or inconclusive. % is set by controls: 0 for no effect and ±100 for the full control effect.

SMILES | ELG1 DNA repair | TDP1 inh | IL1B secr inh | DT40 TDP1 CPT | Giardia kill | TDP1 cell noCPT
CCCCCCNC(=O)OC12CN(C(=O)OC(C)C)N(C(=O)OC(C)C)CC1(O)CN(S(=O)(=O)c1ccc(C)cc1)C2 (stereo not given) | x | x | -25.6 | u | x | 20.6µM*
O=C(CN1C(=O)c2ccccc2C1=O)OCC(=O)N1CCc2ccccc2C1 | 7.9% | 0.0% | 33.7 | -11.5% | -11.1 | 0.0092µM*
CCOc1ccc2nc(NC(=O)C3CCCN(S(=O)(=O)c4cccc5nonc45)C3)sc2c1 (stereo not given) | 23.1µM* | 5.3% | -11.3 | u | 1.2 | 16.4µM*
CCN(CC)c1nn2c(=O)c(C(=O)NCc3ccc(F)cc3)cnc2s1 | x | 7.1% | x | u | x | u
CCN(CC)CCN1CCN(c2cncc(-c3ccc4ccccc4c3)n2)CC1 | x | x | -59.5* | 11.6µM* | x | 16.4µM*
O=C(CSc1nc2c([nH]c3ccccc32)c(=O)n1-c1ccc(Cl)cc1)N1CCCC1 | x | -11.0% | x | -5.5% | x | -0.6%
O=C(Nc1cccc(Oc2ccc3c(c2)C(=O)NC3=O)c1)c1cccs1 | u | 0.6% | 0.0 | -1.6% | 3.0 | -8.8%
CCOC(=O)c1cnc2c(ccc3ccccc32)c1Nc1cccc(Cl)c1 | x | -3.1%[12.3 µM] | x | -5.0% | x | -20.2%
CC1CCN(c2nc3ccc(C(=O)N4CCN(Cc5ccccc5)CC4)cc3s2)CC1 | u | 5.2% | u | u | 4.3 | u
COC(=O)c1c(NC(=O)C(C)(C)C)sc2c1CCN(Cc1ccccc1)C2 | -16.8% | x | -17.5 | 16.4µM* | -22.9 | u
COc1cc2ccccc2cc1C(=O)N/N=C/c1cccnc1 | -20.7% | 3.0% | -11.4 | 14.6µM* | -3.3 | u
CC(C)c1nnc(SCC(=O)NC2CCCC2)n1C | u | 4.8%[0.0935 µM] | 11.9 | -9.6% | 4.0 | -4.0%
COc1ccccc1NCc1cccn1-c1nnc(N2CCOCC2)s1 | x | -2.1% | x | -22.1% | x | -23.8%
O=C(NCc1cccc(Cl)c1)c1ccc(NC(=O)N2CC3CCCN3c3ccccc32)cc1 (stereo not given) | x | 10.5% | x | 23.1µM* | x | 13µM*
O=C(Nc1ccc(NC(=O)c2ccncc2)cc1)c1ccncc1 | 0.0% | -2.6% | x | x | x | x
COc1ccc(NC(=O)Nc2nnc(-c3ccncc3)s2)cc1 | u | 10.7% | -89.6* | 23.1µM* | 20.5 | 23.1µM*
CC(=O)Nc1ccccc1C | u | 0.6% | -1.0 | -3.3% | -0.8 | 8.9%
CCc1cc(C(=O)NCc2ccccc2)no1 | x | 5.5% | x | -18.8% | x | -3.0%
CCCC1=Nc2cc(C(=O)NCc3ccc(OC)cc3)ccc2Sc2ccc(C)cc21 | x | 0.0%[12.3 µM] | x | 14.6µM* | x | 9.2µM*
O=C(COc1ccc(Cl)cc1)N/N=C/c1cccc2cccnc12 | u | 0.8% | i | u | 17.9 | 18.4µM*
C[C@@H]1CCCCO[C@@H](CN(C)Cc2ccc(Cl)c(Cl)c2)[C@@H](C)CN([C@H](C)CO)C(=O)c2cc(NC(=O)Nc3ccccc3)ccc2O1 | x | x | u | 23.1µM* | x | 20.6µM*
COc1ccc2ccccc2c1C(=O)/C=C\c1ccoc1 | -2.4% | -1.3% | -56.5* | u | -23.3 | u
COc1cc(CNCCSc2nnnn2C)cc(Br)c1OCc1ccc(F)cc1 | -20.6% | 4.7% | -50.4* | u | -3.3 | 25.9µM*
COC(=O)c1cc2c(ccn2-c2ccc(F)cc2)n1Cc1cccc(OC)c1 | -12.7% | 7.9% | -15.8 | 7.31µM* | -1.8 | 16.4µM*
CCC(CC)C(=O)Nc1c(C(=O)N2CCN(c3ccccc3F)CC2)oc2ccccc12 | x | 5.7% | x | 14.6µM* | x | 10.3µM*
SMILES | ELG1 DNA repair | TDP1 inh | IL1B secr inh | DT40 TDP1 CPT | Giardia kill | TDP1 cell noCPT
O=C(CN1C(=O)c2ccccc2C1=O)OCC(=O)N1CCCCC1 | 8.2% | 0.3% | -2.6 | -1.6% | u | -6.8%
OC(CN1CCCC1)c1ccccc1 (stereo not given) | x | x | x | u | x | -28.2%
CN1OC[C@@H]2CN(C(=O)CCc3ccccc3)[C@H](c3cccc(Oc4ccccc4)c3)C[C@@H]21 | x | x | -13.0 | u | u | u
Cc1ccccc1-c1ccc2ncnc(N3CCN(C)CC3)c2c1 | x | x | x | u | x | 16.4µM*
N/C(=N\c1nc2c(c(=O)[nH]1)CCCC2)Nc1ccccc1Sc1ccccc1 | u | 2.2% | 28.8 | 11.2µM* | 11.9 | 20µM*
COc1ccc(Cl)cc1-c1cc(C(=O)Nc2ccc(F)cc2)[nH]n1 | x | x | 0.0 | u | x | -9.6%
COc1ccc(C2(C)NC(=O)NC2=O)cc1OC (stereo not given) | 10.7% | 8.8% | -2.1 | -10.2% | 16.0 | 0.0%
O=C(O)CNC(=O)CC1S/C(=N/N=C2/NC(=O)CS2)NC1=O (stereo not given) | -1.7% | 39.8µM* | 25.5 | 6.2% | 8.8 | -0.7%
Cc1onc(-c2ccccc2)c1C(=O)OCCOc1ccccc1F | 6.3% | x | -22.9 | u | 1.1 | u
COc1cccc(NC(=O)C(Cc2ccccc2)NS(=O)(=O)c2ccc3c(c2)oc(=O)n3C)c1 (stereo not given) | x | 4.6% | x | -8.4% | x | -20.8%
COC(=O)c1c(NC(C)=O)sc2c1CCN(Cc1ccccc1)C2 | 17.0% | x | 14.7 | -3.6% | -2.0 | -19.1%
O=C(NCCN1CCOCC1)c1cnn(-c2ncc3c(n2)-c2ccccc2CC3)c1C1CC1 | x | x | x | 10.5%[9.04 µM] | x | 23.1µM*
C=CCc1c(C)nc(C)nc1N/N=C/c1ccccc1O | u | 13.7% | 11.8 | 25.9µM* | 1.1 | 23.1µM*
CC(C)C(=O)c1cn(CC(=O)NCc2ccco2)c2ccccc12 | u | -2.4% | 18.8 | u | -4.9 | -17.4%
CCCCCC/C=N/Nc1nnc(Cc2ccccc2)c(=O)[nH]1 | 0.5% | x | 5.9 | 5.7% | 2.7 | 0.7%
COc1ccc(C(c2nnnn2C2CCCCC2)N2CCN(C/C=C/c3ccccc3)CC2)cc1 (stereo not given) | x | x | -8.6 | 16.4µM* | x | u
COc1ccc(-c2c(C#Cc3ccsc3)c3cc(-c4ccc5c(c4)OCCO5)ccc3n2C)cc1 | 18.6% | 0.1% | 5.9 | -23.4% | -17.2 | -7.5%

Compound activity: PubChem BioAssay, National Center for Advancing Translational Sciences (NCATS)
